Data on seven compounds can be found in PubChem BioAssay (EPA / NIEHS).

Assay [1] can be described thus: APR_HepG2_StressKinase_1hr: Apredica 1-hour HepG2 Assay for Stress Kinase (AID 2282906). The conditions noted are these: HepG2 stress kinase (phospho-c-Jun) imaging, actives raise or lower the signal. A digest of the protocol: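 High-content imaging of phospho-c-Jun immunostaining (with Hoechst nuclear identification) after a 1 h exposure of HepG2 cells to 10 concentrations from 0.39 to 200 uM, final DMSO 0.5%. Fitted bidirectionally against DMSO.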

Assay [2] in a line: APR_HepG2_NuclearSize_24hr: Apredica 24-hour HepG2 Assay for Nuclear Size (AID 2282907). As to conditions: high-content imaging, actives raise or lower the signal. In short, it runs like this: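 After fixation and permeabilization, 24-hr-treated HepG2 cells were stained with Hoechst 33342 and imaged on an ArrayScan (20x). Doses spanned 0.39–200 uM in duplicate. Nuclear diameter changes in either direction were fitted relative to 0.5% DMSO controls.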

Assay [3] is described as follows: APR_HepG2_CellLoss_24hr: Apredica 24-hour HepG2 Assay for Cell Loss (AID 2282908).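 On AC50: fit in both directions so a hit may be cell loss or gain.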 As to conditions: high-content imaging. In short, it runs like this: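 Duplicate wells received compound at ten concentrations (0.39–200 uM; final DMSO 0.5% v/v). After fixation with formaldehyde, nuclei stained with Hoechst 33342 were imaged at 20x. Loss or gain of cell count was fitted relative to DMSO controls.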

A short description of assay [4]: APR_HepG2_MicrotubuleCSK_24hr: Apredica 24-hour HepG2 Assay for Microtubule CSK Stabilty (AID 2282909). The conditions noted are these: HepG2 microtubule cytoskeleton imaging, actives raise or lower the signal. In short, it runs like this:
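Microtubule stability is scored from tubulin immunofluorescence in fixed HepG2 cells imaged at 20x. Cells receive ten compound concentrations up to 200 uM for 24 h; taxol and DMSO serve as positive and negative controls.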

A short description of assay [5]: APR_HepG2_MitoticArrest_24hr: Apredica 24-hour HepG2 Assay for Mitotic Arrest (AID 2282910). The conditions noted are these: high-content imaging, actives raise or lower the signal. In short, it runs like this: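 High-content imaging of fixed HepG2 cells labeled with Hoechst 33342 and anti-phospho-histone H3, after 24 h treatment. Ten concentrations 0.39 to 200 uM in duplicate, final DMSO 0.5%; changes fitted both directions relative to DMSO.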

Assay [6] is described as follows: APR_HepG2_MitoMembPot_24hr: Apredica 24-hour HepG2 Assay for Mitochondrial Membrane Potential (AID 2282911). The conditions noted are these: imaging, actives raise or lower the signal. In short, it runs like this:
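HepG2 cells exposed 24 h to 0.39–200 uM compounds in duplicate, 0.5% v/v DMSO final. MitoTracker Red CMXRos 250 nM loaded 30 min before formaldehyde fixation; high-content imaging at 20x, bidirectional fit versus DMSO.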

Assay [7] is described as follows: APR_HepG2_MitoMass_24hr: Apredica 24-hour HepG2 Assay for Mitochondrial Mass (AID 2282912). The conditions noted are these: high-content imaging, actives raise or lower the signal. A digest of the protocol: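 Readout: fluorescence of MitoTracker Red CMXRos (250 nM, added 30 min pre-fixation) in fixed HepG2 cells imaged by HCS. Exposure lasted 24 hr at 0.39–200 uM; increases and decreases were both fitted relative to DMSO.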

The nature of assay [8]: APR_HepG2_CellCycleArrest_72hr: Apredica 72-hour HepG2 Assay for Cell Cycle Arrest (AID 2282914). As to conditions: high-content imaging, actives raise or lower the signal. In short, it runs like this: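 HepG2 cells exposed 72 h in duplicate to 0.39–200 uM compound, 0.5% DMSO final. Formaldehyde-fixed, Hoechst 33342-stained nuclei imaged at 20x, six fields per well; DNA content per valid cell quantified by cell-cycle image analysis, bidirectional fit versus DMSO.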

Assay [9] is described as follows: APR_HepG2_CellLoss_72hr: Apredica 72-hour HepG2 Assay for Cell Loss (AID 2282915). As to conditions: high-content imaging. In short, it runs like this:
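Cell number comes from Hoechst 33342-labelled nuclei, imaged at 20x after 3.7% formaldehyde fixation. Dosing was 0.39–200 uM, ten concentrations in duplicate, 0.5% DMSO final, for 72 h. Bidirectional fit relative to DMSO baseline.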

A short description of assay [10]: APR_HepG2_P-H2AX_72hr: Apredica 72-hour HepG2 Assay for H2AX Phosphorylation (AID 2282916).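 Further: phospho-histone H2A.x immunostain intensity per cell marking DNA damage.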 The conditions noted are these: imaging, actives raise or lower the signal. In short, it runs like this: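 Phospho-H2A.x imaging endpoint in HepG2 after 72 hr compound exposure (0.39–200 uM, duplicate wells). Activity derived by bidirectional curve fitting with DMSO as baseline.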

The nature of assay [11]: APR_HepG2_MitoMembPot_72hr: Apredica 72-hour HepG2 Assay for Mitochondrial Membrane Potential (AID 2282917). The conditions noted are these: imaging, actives raise or lower the signal. In short, it runs like this: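 Membrane potential read by MitoTracker Red CMXRos (250 nM, 30 min, pre-fixation) fluorescence imaging of HepG2 after 72 hr exposure. Ten concentrations, 0.39–200 uM, duplicate wells, 0.5% DMSO; fitted in both directions against DMSO baseline.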

Assay [12] is described as follows: APR_HepG2_MitoticArrest_72hr: Apredica 72-hour HepG2 Assay for Mitotic Arrest (AID 2282918). As to conditions: high-content imaging, actives raise or lower the signal. A digest of the protocol: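 HepG2 cells treated 72 h at 0.39–200 uM, 0.5% DMSO final; formaldehyde-fixed, stained with Hoechst 33342 and phospho-histone H3 antibody, imaged by high-content fluorescence; bidirectional fit versus DMSO.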

Assay [13] in a line: APR_HepG2_MicrotubuleCSK_72hr: Apredica 72-hour HepG2 Assay for Microtubule CSK Stabilty (AID 2282919). The conditions noted are these: HepG2 microtubule cytoskeleton, high-content imaging, actives raise or lower the signal. A digest of the protocol: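 High-content imaging of alpha-tubulin staining in fixed HepG2 cells after 72 hr treatment with ten concentrations from 0.39 to 200 uM (0.5% DMSO). Fitting was bidirectional against DMSO; taxol served as positive control.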

Assay [14] is described as follows: APR_HepG2_P-H2AX_24hr: Apredica 24-hour HepG2 Assay for H2AX Phosphorylation (AID 2282920). The conditions noted are these: high-content imaging, actives raise or lower the signal. In short, it runs like this: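 HepG2 cells dosed 24 h at 0.39–200 uM (10 points, duplicate, 0.5% DMSO final). Formaldehyde-fixed and permeabilized, then immunostained for phospho-H2A.x with Hoechst. Fluorescence quantified by high-content imaging, fitted bidirectionally versus DMSO.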

Assay [15] is described as follows: APR_HepG2_StressKinase_72hr: Apredica 72-hour HepG2 Assay for Stress Kinase (AID 2282921). As to conditions: HepG2 stress kinase (phospho-c-Jun) imaging, actives raise or lower the signal. In short, it runs like this: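 Stress kinase signal reflects nuclear phospho-c-Jun staining in fixed, permeabilized cells exposed 72 h to compound at 0.39–200 uM; DMSO-normalized, fitted for increases or decreases.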

A short description of assay [16]: APR_HepG2_StressKinase_24hr: Apredica 24-hour HepG2 Assay for Stress Kinase (AID 2282922). As to conditions: HepG2 stress kinase (phospho-c-Jun) imaging, actives raise or lower the signal. A digest of the protocol: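 High-content imaging of phospho-c-Jun immunofluorescence in fixed, permeabilized HepG2 cells after 24 h dosing. Ten concentrations, 0.39 to 200 uM, run in duplicate at 0.5% v/v DMSO; gain or loss of signal versus DMSO.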

The nature of assay [17]: APR_HepG2_MitoMass_72hr: Apredica 72-hour HepG2 Assay for Mitochondrial Mass (AID 2282924).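 Further: MitoTracker Red CMXRos stain intensity per cell imaged as mitochondrial mass.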 The conditions noted are these: high-content imaging, actives raise or lower the signal. A digest of the protocol: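 Readout is imaged MitoTracker Red (250 nM, 30 min, pre-fixation) signal, fitted bidirectionally against DMSO baseline. Human HepG2 liver cells received compound 0.39–200 uM in duplicate for 72 hr, final DMSO 0.5%.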

Assay [18] is described as follows: APR_HepG2_NuclearSize_72hr: Apredica 72-hour HepG2 Assay for Nuclear Size (AID 2282925). As to conditions: high-content imaging, actives raise or lower the signal. In short, it runs like this:
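Nuclear size was read by high-content imaging of Hoechst 33342 stain after formaldehyde fixation. Compounds ran 72 h on HepG2 at 0.39 to 200 uM, with final DMSO 0.5% v/v. Curves fitted both directions relative to DMSO control.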

A short description of assay [19]: APR_HepG2_p53Act_24hr: Apredica 24-hour HepG2 Assay for p53 Activation (AID 2282913).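 Further: p53 protein immunofluorescence averaged per cell in HepG2 with Hoechst nuclei.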 As to conditions: high-content imaging, actives raise or lower the signal. A digest of the protocol:
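HepG2 cells exposed 24 h to compounds at 0.39–200 uM in duplicate, 0.5% v/v DMSO final; fixed, permeabilized, stained with anti-p53 antibody and Hoechst 33342; fluorescence imaging; bidirectional curve fit versus DMSO.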

A short description of assay [20]: APR_HepG2_p53Act_72hr: Apredica 72-hour HepG2 Assay for p53 Activation (AID 2282923).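 Further: average cellular p53 protein immunofluorescence intensity in HepG2 cells.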 As to conditions: high-content imaging, actives raise or lower the signal. In short, it runs like this: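 Fixed-cell p53 staining (sheep primary, Cy5 secondary) measured by fluorescence imaging following 72 hr treatment at 0.39–200 uM in 0.5% DMSO; DMSO served as negative control and baseline.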

Each structure is given as a SMILES string. Calls of active or inactive are those of the source. How the source made its calls: active means hit-call score of the fitted dose curve at least 0.9, where 1 is the maximum; inactive means score below 0.9.

For `CN(C)c1nc(=O)n(C2CCCCC2)c(=O)n1C`, the compound was called inactive in [1], in assay [2], in assay [3], in [4], in [5] and in [6]. The compound was called inactive in assay [7], in [8], in assay [9], in assay [10], in [11] and in assay [12]. In addition, the compound was called inactive in [13], in [14], in [15], in [16], in [17] and in assay [18].

Regarding `CCC(C)(CC)c1cc(NC(=O)c2c(OC)cccc2OC)on1`, the compound was called inactive in assay [1], in assay [2], in assay [3], in [4], in assay [5] and in [6]. Moreover, the call in [7], in assay [8], in assay [10], in assay [11], in assay [13] and in assay [14] was inactive. In addition, the compound was called inactive in [15], in assay [16], in assay [17] and in assay [18]. In addition, in assay [9], the concentration at half-maximal activity (AC50) (in general, the concentration giving half of the maximal activity seen) is 66.4 µM (active).

`Nn1cnnc1`: the result in assay [2], in assay [3], in assay [4], in [5], in assay [6] and in assay [7] was inactive. Moreover, the compound was classed as inactive in assay [19], in assay [8], in assay [10], in assay [11], in assay [12] and in [13]. Also, the outcome in assay [14], in assay [15], in assay [16], in assay [17] and in assay [18] was inactive.

Consider `O=S(=O)(O)C(F)(F)C(F)(F)C(F)(F)C(F)(F)F`, for which the result in [2], in assay [3], in assay [4], in assay [5], in assay [6] and in [7] was inactive. In addition, the compound was classed as inactive in assay [19], in assay [9], in [10], in [11], in assay [13] and in [14]. In addition, the compound was classed as inactive in assay [15], in assay [16], in assay [17] and in [18].

Turning to `Oc1c(Cl)c(Cl)c(Cl)c(Cl)c1Cl`, the compound was classed as inactive in [2], in assay [3], in assay [4], in assay [5], in [6] and in [7]. Besides, the outcome in [19], in assay [10], in assay [11], in assay [13], in assay [14] and in assay [15] was inactive. The result in [16], in assay [20], in [17] and in assay [18] was inactive.

As for `CN(C)CCO`, the compound was called inactive in [2], in assay [3], in assay [4], in assay [5], in assay [6] and in assay [7]. The compound was classed as inactive in assay [19], in assay [10], in [11], in [13], in [14] and in assay [15]. The call in assay [16], in assay [17] and in [18] was inactive.

Regarding `Clc1ccc(C(c2ccccc2Cl)C(Cl)(Cl)Cl)cc1` (stereo not given), the compound was called inactive in [2], in assay [6], in [10], in assay [13], in assay [15] and in assay [17]. The compound was classed as inactive in [18]. The concentration at half-maximal activity (AC50) in assay [3] is 70.5 µM (active); in assay [4], 74.4 µM (active); in assay [5] it was 69.4 µM (active); in assay [7] it was 65.7 µM (active); in assay [19] it was 75.5 µM (active); in [9], 70.6 µM (active). For the same compound, the values for the concentration at half-maximal activity (AC50) in assay [11], in assay [14] and in assay [16] were 56.3 µM (active), 82.8 µM (active) and 114 µM (active), respectively.
